Results filed as inconclusive are left out. Activity calls are given as the source filed them. Calls come from the whole dose curve; as a rule, active = well fitted inhibition curve with a large enough effect; inconclusive = small, poorly fitted or top-dose-only effect; inactive = flat fitted curve, though single readings scatter.
System: Zika virus NS2B-NS3 protease
Assay: Primary screen GU AMC qHTS for Zika virus inhibitors (AID 1347154);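 note: 0% = no-inhibitor control and -100% = no-enzyme control; nearly all actives have a fitted effect of over 70% in size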
Conditions: Zika NS2B-NS3 unlinked protease, AMC fluorogenic substrate; series mostly up to 54.1 µM
Method in brief: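 Unlinked Zika NS2B hydrophilic domain/NS3 protease domain noncovalent complex (25 nM final) in 10 mM Tris-HCl pH 8.0, 0.01% Tween 20, with AMC peptide substrate. Fluorescence (ex 340, em 450 nm) change over 15 min, room temperature; percent inhibition fitted to 4-parameter Hill equation.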

Potency, inactive:
CN(C)CCC1(c2ccc(Cl)cc2)Cc2ccccc2C(=O)O1 (stereo not given)
Nc1ncnc2c1cnn2-c1ccccc1
NC(=NCc1ccc(Cl)cc1Cl)NC(=O)c1nc(Cl)c(N)nc1N
O=C1CC2(CCCC2)CC(=O)N1CCCCNCC1COc2ccccc2O1 (stereo not given)
O=c1[nH]cnc2c1ncn2C1O[C@H](CO)[C@@H](O)[C@H]1O (stereo not given in full)
CC#CC(=O)Nc1cc2c(Nc3ccc(F)c(Cl)c3)ncnc2cn1
CC1=C(/C=C/C(C)=C\C=C\C(C)=C\C(=O)O)C(C)(C)CCC1
O=C(O)[C@@H]1CN[C@@H](C(=O)O)C1
C/C=C1/C(=O)C[C@@H]2[C@H]3CCC4=CC(=O)CC[C@]4(C)[C@@H]3CC[C@]12C
c1ccc(COCCCc2cnc[nH]2)cc1
CSCC[C@H](NC(=O)[C@H](Cc1ccccc1)NC[C@@H](NC[C@@H](N)CS)C(C)C)C(=O)O
O=C(NCCCN1CCCCCC1)C(c1ccccc1)C1CCCCC1 (stereo not given)
C=C1O[C@@](CO)(n2cnc3c(N)ncnc32)[C@H](O)[C@@H]1O
COC(=O)[C@H](CCCN=C(N)N)NC(=O)CCCc1c(-c2ccccc2)[nH]c2c(F)cc(F)cc12
O=C(O)c1cc(N(Cc2ccccc2O)Cc2cc(O)ccc2O)ccc1O
C[C@H](N)CCP(=O)(O)O
O=C(O)c1cc(Oc2ccc([N+](=O)[O-])cc2)cc(Oc2ccc([N+](=O)[O-])cc2)c1
OCC(O)COc1cccc2ccccc12 (stereo not given)
O=C(Nc1ccc([N+](=O)[O-])cc1O)Nc1ccccc1Br
CNC(=O)[C@H]1O[C@@H](n2cnc3c(N)ncnc32)[C@H](O)[C@@H]1O
C[C@H](CCC(=O)NCC(=O)O)C1CC[C@H]2C3CC[C@@H]4C[C@H](O)CC[C@]4(C)C3C[C@H](O)[C@]12C (stereo not given in full)
CC(C)ON(CC(=O)NO)S(=O)(=O)c1ccc(-c2ccccc2)cc1
Nc1ncnc2c1ncn2[C@@H]1O[C@H](COP(=O)(O)OP(=O)(O)CP(=O)(O)O)[C@@H](O)[C@H]1O
CCCNC(=O)[C@H]1O[C@@H]1C(=O)N[C@H](C(=O)N1CCC[C@H]1C(=O)OC)[C@@H](C)CC
O=C(O)C1CC(CCCP(=O)(O)O)CCN1 (stereo not given)
CN(Cc1ccccc1)C(=O)[C@H](Cc1ccc2ccccc2c1)NC(=O)[C@@H]1C[C@@H](O)CN1C(=O)c1cn(C)c2ccccc12
COc1ccc(CCCn2ncc3c2nc(N)n2nc(-c4ccco4)nc32)cc1
CC12CCC3C(CCC4CC(O)CCC43C)C1CC=C2c1ccccc1 (stereo not given)
O=C1NN(C(=O)Nc2ccc(Br)cc2)C(c2ccccc2)C1c1ccccc1 (stereo not given)
C[C@@](N)(C(=O)O)[C@@H]1C[C@@H]1C(=O)O
COc1cccc(OC)c1-c1cc(C(=O)NC2(C(=O)O)C3CC4CC(C3)CC2C4)nn1-c1ccc(C(=O)N(C)CCCN(C)C)cc1C(C)C (stereo not given)
Cc1nc2c(c(=O)[nH]1)CSCC2

Activity change, negative = inhibition, inactive:
CC(Sc1nc2ccccc2[nH]1)C(=O)NN=Cc1cc(Br)ccc1O (stereo not given) 1.61% [at 6.83 µM]
CCCCC/C=C\C/C=C\CCCCCCCC(N)=O 15% [at 6.83 µM]
CCCCC[C@H](O)/C=C/[C@@H]1[C@@H](C/C=C\CCCC(=O)O)[C@@H](O)C[C@@H]1O 11.6% [at 6.83 µM]
CCCCCCCCCCCCCCC[C@@H](O)[C@H](CO)NC(=O)CCCCCCC 6.97% [at 6.83 µM]
CCCCC/C=C\C\C=C/C=C/C=C/[C@@H](SC[C@H](N)C(=O)NCC(=O)O)[C@@H](O)CCCC(=O)O 13.3% [at 0.59 µM]
CCCCC/C=C\C[C@@H](O)/C=C/C=C/C=C\[C@@H](O)CCCC(=O)O 25.7% [at 0.59 µM]
CCCCC/C=C\C=C\[C@H](O)CCCCCCCC(=O)O 19.3% [at 0.59 µM]
CCCCCCCCCCCCCCCCOCC(COP(=O)([O-])OCC[N+](C)(C)C)OC (stereo not given) 5.04% [at 6.83 µM]

Reference: PubChem BioAssay (NCATS)
